Screening data from PubChem BioAssay.
IMPase inh: membrane-permeable compound that blocks inositol monophosphatase; P97697; CHO-M1 cells, IP1 accumulation, HTRF TR-FRET ratio; inhibition (IP1 accumulation), % at 46.1 µM; 120,000 tested, under 10 active; AID 901; active means well fitted curve in the direction sought with a large enough effect in the signal ratio, not every such curve was filed as active; inconclusive means small, poorly fitted or top-dose-only effect, or a change in a side signal; inactive means no such curve, though single readings can be large or run the other way; the % refers to the signal ratio;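 further: cells stimulated with carbachol in lithium chloride buffer; plate controls were DMSO basal wells for no effect and reference inhibitor wells for full effect; higher means more IMPase inhibition seen as more IP1 and lower FRET ratio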
Target sequence (P97697 whole entry, looked up): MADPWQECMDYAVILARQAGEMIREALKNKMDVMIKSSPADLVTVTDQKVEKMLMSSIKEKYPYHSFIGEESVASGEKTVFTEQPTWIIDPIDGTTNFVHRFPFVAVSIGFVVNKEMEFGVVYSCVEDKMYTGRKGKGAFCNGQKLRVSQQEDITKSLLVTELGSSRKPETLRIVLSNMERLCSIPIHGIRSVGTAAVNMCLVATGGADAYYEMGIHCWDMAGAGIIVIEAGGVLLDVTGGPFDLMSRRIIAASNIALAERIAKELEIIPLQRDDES
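In this qHTS, compounds (final up to 46 uM) act on CHO-M1 cells that are then activated through the M1 receptor with carbachol, in pH 7.4 buffer containing 50 mM LiCl, for 30 min. IP1 accumulation is quantified by the IP-One immunoassay.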
PNC inhibitor: blocks assembly of the perinucleolar compartment; 3.1% of 140,000 active; PC3M PTB-GFP, PNC prevalence imaging, 16 h; active compounds read low; activity change (PNC), negative = inhibition, % at 10 µM;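 active means readout at or below -70, meaning at least 70% loss of cells showing the perinucleolar compartment, a nuclear body marking cancer cells; inconclusive means readout between -30 and a set limit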;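 further: plate controls were DMSO wells for no effect and camptothecin positive control wells for full effect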
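Read-out is percentage of cells bearing a perinucleolar compartment, from automated 20x imaging of fixed, Hoechst-stained PC3M PTB-GFP cells. Cells were seeded 4 h, then exposed 16 h to compound (23 nl of library stock) in duplicate plates.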
12-hLO inh: inhibitors of human 12-lipoxygenase (ALOX12); P18054; purified 12-hLO, xylenol orange hydroperoxide absorbance; Potency, µM (doses to about 57.1 µM), without a hit: at the top dose activity change, negative = inhibition, actives largely listed as inhibitors; 0.12% of 150,000 active; AID 1452; active means well fitted curve in the direction sought with a large enough effect; inconclusive means small, poorly fitted or top-dose-only effect, or another doubt; inactive means no such curve, though single readings can be large; an effect the other way counts as inactive or inconclusive; further: potency means the concentration at half of the fitted maximal effect; nearly all actives have a fitted effect of over 55% in size
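Hydroperoxide formation by human 12-lipoxygenase from 40 uM arachidonic acid was followed colorimetrically via ferric-xylenol orange complex, using the 573/405 nm absorbance ratio. Enzyme concentration was 150 nM, with 30 min reaction at room temperature.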
HPGD block: inhibitors of human 15-hydroxyprostaglandin dehydrogenase (HPGD); purified HPGD, NADH fluorescence kinetic, PGE2 substrate; Potency, µM, for the others: at the highest dose activity change, negative = inhibition, usual class: inhibitors; 4.3% of 150,000 active; AID 894; further: potency means the concentration at half of the fitted maximal effect
Target sequence (P15428 whole entry, looked up): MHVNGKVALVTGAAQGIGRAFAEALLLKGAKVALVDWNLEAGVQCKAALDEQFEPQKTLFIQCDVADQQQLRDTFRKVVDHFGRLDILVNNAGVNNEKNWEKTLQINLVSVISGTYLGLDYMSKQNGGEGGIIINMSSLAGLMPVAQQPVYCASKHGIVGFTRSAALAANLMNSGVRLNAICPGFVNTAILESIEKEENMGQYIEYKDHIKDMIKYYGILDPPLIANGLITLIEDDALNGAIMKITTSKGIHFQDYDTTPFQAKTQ
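NADH formation kinetics: reaction with 30 uM PGE2 and 1 mM NAD+ (final), 20 nM enzyme, Tris-HCl pH 8 with Tween 20, after 15 min compound preincubation at room temperature. Fluorescence change, last versus first of five reads.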
ALDH1A1 inh: inhibitors of human aldehyde dehydrogenase 1A1; 7.3% of 220,000 active; Purified ALDH1A1, NADH fluorescence, propionaldehyde substrate; P00352; Potency, µM (titrated, usually from 75.3 µM), without a hit: top-dose activity, negative = inhibition, usual class: inhibitors;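 further: potency means the concentration at half of the fitted maximal effect; plate controls were no enzyme wells and a reference inhibitor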
IMPase Li cell: membrane-permeable IMPase blocker, potentiated with lithium; CHO-M1 cells, IP1 TR-FRET (IP-One), carbachol + lithium; Potency, µM (titrated, usually from 59.4 µM), without a hit: at the top dose activity, negative = IMPase inhibition, hits mostly inhibitors; 0.35% of 210,000 active; AID 1457; active means well fitted curve in the direction sought with a large enough effect; inconclusive means small, poorly fitted or top-dose-only effect, or another doubt; inactive means no such curve, though single readings can be large; an effect the other way counts as inactive or inconclusive;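 further: IP1 builds up when IMPase is blocked and the TR-FRET signal falls; potency means the concentration at half of the fitted maximal effect; plate controls were basal vehicle for no effect and high inhibitor control for full effect; nearly all actives have a fitted effect of over 50% in size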
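Concentration–response in CHO-M1 cells, lithium-potentiated; 30 min at 37C. IP1 detected by competitive TR-FRET after 10 min lysis at RT. Hill-fitted AC50.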
The depositor's hits bear a star; ? = inconclusive; / = not tested or not shown; [ ] = dose if it differs, or a comment. Hits are enriched below; roughly 11% of the tested compounds scored in any of these assays. Unless noted, the call rests on the fitted dose curve; in most records, active means well fitted inhibition curve with a large enough effect (not every such curve was filed as active); inconclusive means small, poorly fitted or top-dose-only effect, or another doubt; inactive means no such curve, though single readings can be large or run the other way. Unless noted, on the % scale 0 is the no-effect control and ±100 the full control effect.

SMILES | IMPase inh | PNC inhibitor | 12-hLO inh | HPGD block | ALDH1A1 inh | IMPase Li cell
CC1CCCN(C(=O)c2cc(F)c(F)cc2Cl)C1 (centres undefined) | 13 | ? | 1% | 6.3µM* | 4% | 23%[38.3 µM]
COc1cccc([C@@H]2Oc3ccc(OC)cc3C[C@H]2OC(=O)Nc2ccc(OC(F)F)cc2)c1 | / | / | / | -14% | -5% | 40%
BrC(Br)C(Br)Br | / | / | 2% | -2% | 12% | 9%
CCOCCCNC(=O)c1cc2c(=O)n3cccc(C)c3nc2n1C | 9 | -116* | 2% | ? | ? | 8%[38.3 µM]
C[C@@H](N)CCCP(=O)(O)O | / | / | / | / | ? | -4%
CCOC(=O)C1=C(c2ccccc2)NC(SCC(=O)Nc2ccccc2C)=C(C#N)C1c1ccco1 (centres undefined) | 7 | ? | -8% | ? | 14µM* | 23%[38.3 µM]
COc1cccc(CNn2cnnc2)c1O | / | / | / | / | 13µM* | 5%
Cc1cccn2c(=O)c3cc(C(=O)NCCc4ccccc4)c(=N)n(CCCn4ccnc4)c3nc12 | -5 | 38 | -13% | / | 5.6µM* | /
O=C1C2N=NN(CC(=O)N3N=C(c4ccccc4)CC3c3ccc([N+](=O)[O-])cc3)C2C(=O)N1c1ccccc1 (centres undefined) | / | / | / | / | 3% | -3%
CC1(C)Cc2c(C#N)c(N)sc(=S)c2CS1 | -2 | 11 | ? | -12% | 7.1µM* | -5%[38.3 µM]
N#Cc1cccc(CS(=O)(=O)c2nc3ccccc3s2)c1 | / | / | / | -6% | 14µM* | 3%
c1ccc(CNC2=NCCCC2)cc1 | -10 | -9 | -4% | / | 5% | /
Cc1ccc(-c2cc(C(=O)N/N=C/c3c(C)nn(-c4ccccc4)c3C)[nH]n2)cc1 | 5[1.84 µM] | -92* | 9% | ? | 2% | 29%[38.3 µM]
Cc1ccc(-c2[nH]ncc2/C=N/n2c(COc3ccccc3C)nc3ccccc3c2=O)cc1 | / | -28 | -2% | -3% | ? | 14%
O=C1CCC=C1[C@@H](O)CCc1ccccc1 | / | / | / | / | 8%[13.5 µM] | /
CCCC(=O)Nc1ccc2nc(SCC(=O)N3CCCC3)sc2c1 | / | / | / | / | 2% | 7%
O=C(O)/C=C\C(=O)Nc1ccccc1C(=O)N1CCN(c2ccc(Cl)cc2)CC1 | 2 | -25 | -8% | -2% | 4% | 26%[38.3 µM]
Cn1nc(-c2ccc(C(=O)Nc3ccc(F)cc3)cc2)c2ccccc2c1=O | -3 | / | / | / | ? | 12%
CN(C)c1ccnc2sc3c(NCC(O)CO)ncnc3c12 (centres undefined) | / | 31 | 1% | -1% | ? | -2%
CCc1cccc(NC(c2ccccc2)c2nnc(-c3ccccc3F)o2)c1 (centres undefined) | 1 | / | / | / | / | /
COc1ccc(NC(=O)/C(C#N)=C/c2ccc(Sc3nncn3C)c([N+](=O)[O-])c2)cc1 | / | / | / | / | 11µM* | 18%
c1ccc(C[n+]2cccc(-c3cc4ccccc4[nH]3)c2)cc1 | / | / | 5%[11.4 µM] | 3% | -13%[13.5 µM] | 1%
CCOC(=O)c1cccc(NC(=O)CCS(=O)(=O)c2ccc(Br)s2)c1 | 3 | ? | 4% | 10% | 11% | ?
S=C(Nc1ccccc1)N1CCN(C(=S)Nc2ccccc2)CC1 | / | / | / | / | 2% | 3%
O=C(O)c1cc(-c2ccc(/C=C3/SC(=S)N(Cc4ccccc4)C3=O)o2)ccc1Cl | / | / | / | / | 0.089µM* | 5%
O=C(NNS(=O)(=O)c1ccccc1)c1cc2cc3ccccc3nc2s1 | 10 | -106* | -10% | ? | 8% | 16%[38.3 µM]
CCc1ccc(C2NC(=S)NC3=C2C(=O)CC(C)(C)C3)cc1 (centres undefined) | -9 | ? | -9% | -10% | 2.5µM* | -1%
O=C1NC(=S)S/C1=C/c1ccc(N2CCOCC2)o1 | / | -14 | -28% | 7.9µM* | 8% | -10%
S=C(N/N=C/c1ccc2ncccc2c1)Nc1cccnc1 | / | / | / | / | -9% | 8%
CC1(C)CC(=O)C(C(C2=C(O)CC(C)(C)CC2=O)c2ccc(Br)s2)C(=O)C1 (centres undefined) | / | -1 | -28% | 1.4µM* | 3.5µM* | 3%
